Measured values from PubChem BioAssay (NCATS).
Inconclusive results are not listed. Activity calls are given as the source filed them. Calls come from the whole dose curve.

Tests used:
[1] = Primary qHTS for inhibitors of SARS-S pseudo-typed particle cell entry (AID 1479145); note: nearly all actives have a fitted effect of over 45% in size; for activity change, negative = inhibition: series mostly up to about 57 µM
[2] = Primary qHTS for Huh7 cytotoxicity: counterscreen for inhibitors of MERS-S pseudotyped particle cell entry (AID 1479147)
[3] = Primary qHTS for inhibitors of MERS-S pseudo-typed particle cell entry (AID 1479149); note: nearly all actives have a fitted effect of over 60% in size; for activity change, negative = inhibition: series mostly up to about 57 µM
[4] = Primary qHTS for Vero E6 cytotoxicity: counterscreen for inhibitors of SARS-S pseudo-typed particle cell entry (AID 1479150)
% is set by controls: 0 for no effect and ±100 for the full control effect.

Cc1ccc(Cl)c(Nc2ccccc2C(=O)O)c1Cl
inactive: Potency [1] | Potency [2] | Potency [3] | Potency [4]

CCCCCCCCCCCCOCCO
inactive: Potency [1] | Potency [2] | Potency [3] | Potency [4]

O=C(c1ccccc1)C(O)c1ccccc1 (configuration not stated)
inactive: Potency [1] | Potency [2] | Potency [3] | Potency [4]

O=c1cc(O)c(Cl)c[nH]1
inactive: Potency [1] | Potency [2] | Potency [3] | Potency [4]

NCCS(=O)(=O)O
inactive: Potency [1] | Potency [2] | Potency [3] | Potency [4]

CC(=O)NCCCS(=O)(=O)O
inactive: Potency [1] | Potency [2] | Potency [3] | Potency [4]

C[C@]12C=CC(=O)C=C1CC[C@@H]1[C@@H]2C(=O)C[C@@]2(C)[C@H]1CC[C@]2(O)C(=O)CO
inactive: Potency [1] | Potency [2] | Potency [3] | Potency [4]

OCCc1ccccc1
inactive: Potency [1] | Potency [2] | Potency [3] | Potency [4]

CCCCCCCCCCCCCCCCO
inactive: Potency [1] | Potency [2] | Potency [3] | Potency [4]

COc1nccnc1NS(=O)(=O)c1ccc(N)cc1
inactive: Potency [1] | Potency [2] | Potency [3] | Potency [4]

COC(=O)c1cccnc1
inactive: Potency [1] | Potency [2] | Potency [3] | Potency [4]

CN(C)CCOC(=O)COc1ccc(Cl)cc1
inactive: Potency [1] | Potency [2] | Potency [3] | Potency [4]

COCCCN1CCC(NC(=O)c2cc(Cl)c(N)c3c2OCC3)CC1
inactive: Potency [1] | Potency [2] | Potency [3] | Potency [4]

NC(=O)NC1N=C([O][Al])NC1=O (configuration not stated)
inactive: Potency [1] | Potency [2] | Potency [3] | Potency [4]

CCC(Cc1c(I)cc(I)c(N)c1I)C(=O)O (configuration not stated)
inactive: Potency [1] | Potency [2] | Potency [3] | Potency [4]

CCCc1c2oc(C(=O)O)cc(=O)c2cc2c(=O)cc(C(=O)O)n(CC)c12
inactive: Potency [1] | Potency [2] | Potency [3] | Potency [4]

Cc1c(I)c(=O)n(-c2ccccc2)n1C
inactive: Potency [1] | Potency [2] | Potency [3] | Potency [4]

Nc1ccc(S(=O)(=O)Nc2ccnn2-c2ccccc2)cc1
inactive: Potency [1] | Potency [2] | Potency [3] | Potency [4]

CCOC(=O)c1ccc(N)cc1
inactive: Potency [1] | Potency [2] | Potency [3] | Potency [4]

CC(=O)OCC(=O)[C@@]1(O)CC[C@H]2[C@@H]3CCC4=CC(=O)CC[C@]4(C)[C@H]3C(=O)C[C@@]21C
inactive: Potency [1] | Potency [2] | Potency [3] | Potency [4]

COc1ccc(C2CNC(=O)C2)cc1OC1CCCC1 (configuration not stated)
inactive: Potency [1] | Potency [2] | Potency [3] | Potency [4]

O=C(O)[C@H](O)c1ccccc1
inactive: Potency [1] | Potency [2] | Potency [3] | Potency [4]

NS(=O)(=O)c1cc(C2(O)NC(=O)c3ccccc32)ccc1Cl (configuration not stated)
inactive: Potency [1] | Potency [2] | Potency [3] | Potency [4]

CC1CCN(CCCC(=O)c2ccc(F)cc2)CC1
inactive: Potency [1] | Potency [2] | Potency [3] | Potency [4]

Cc1ccccc1N1CCN(CCc2nnc3n2CCCC3)CC1
inactive: Potency [1] | Potency [2] | Potency [3] | Potency [4]

O=C1[C@@H]2[C@H]3CC[C@H](C3)[C@@H]2C(=O)N1CCCCN1CCN(c2ncccn2)CC1
inactive: Potency [1] | Potency [2] | Potency [3] | Potency [4]

CCCCCCCCCCCCSCCOCCO
inactive: Potency [1] | Potency [2] | Potency [3] | Potency [4]

O=C(O)CCCCCCCC(=O)O
inactive: Potency [1] | Potency [2] | Potency [3] | Potency [4]

NC(=O)c1ccc([N+](=O)[O-])cc1Cl
inactive: Potency [1] | Potency [2] | Potency [3] | Potency [4]

C[N+]1(C)CCCC(OC(=O)C(O)(c2ccccc2)c2ccccc2)C1 (configuration not stated)
inactive: Potency [1] | Potency [2] | Potency [3] | Potency [4]

O=P(O)(O)C(Sc1ccc(Cl)cc1)P(=O)(O)O
inactive: activity change, negative = inhibition [1] -6.9% [at 0.573 µM] | outcome [2] inactive [at 0.573 µM] | outcome [3] inactive [at 0.573 µM] | outcome [4] inactive [at 0.573 µM]

O=c1[nH]cnc2[nH]ncc12
inactive: Potency [1] | Potency [2] | Potency [3] | Potency [4]

CCN(CC)CCNC(=O)c1ccc(N)cc1
inactive: Potency [1] | Potency [2] | Potency [3] | Potency [4]

CCc1cccc(CC)c1NC(=O)CN(CC(=O)O)CC(=O)O
inactive: Potency [1] | Potency [2] | Potency [3] | Potency [4]

CCn1nc(C(=O)O)c(=O)c2cc3c(cc21)OCO3
inactive: Potency [1] | Potency [2] | Potency [3] | Potency [4]

Cc1ccccc1OCC(O)CO (configuration not stated)
inactive: Potency [1] | Potency [2] | Potency [3] | Potency [4]

CCCCCCCCCCCCCCCC(=O)OCCC1CCN(CCCN2c3ccccc3Sc3ccc(S(=O)(=O)N(C)C)cc32)CC1
inactive: Potency [1] | Potency [2] | Potency [3] | Potency [4]

NC(N)=NCCN1CCCCCCC1
inactive: outcome [1] inactive [at 0.573 µM] | outcome [2] inactive [at 0.573 µM] | outcome [3] inactive [at 0.573 µM] | activity change, negative = cytotoxicity [4] 3.58% [at 0.573 µM]
